Assay results reported in PubChem BioAssay AID1778 (Sanford-Burnham Center for Chemical Genomics, 2009).
Among all 290,000 compounds or so, about 260 (0.09%) were called active. Rule as the data show it: active = inhibition above about 50%; inactive = the rest. The full list was thinned out, with actives kept by preference. Measured potencies and affinities stand elsewhere.

These molecules were tested against Kappa-type opioid receptor (Homo sapiens) (UniProt P41145) (assay: kappa opioid receptor blockers – cell-based, luminescence, uHTS (AID 1778)). Details: KOR beta-arrestin recruitment, antagonist mode, hits give high values; at 10 µM unless noted.
Chain of Kappa-type opioid receptor (Homo sapiens) (P41145 whole entry, looked up): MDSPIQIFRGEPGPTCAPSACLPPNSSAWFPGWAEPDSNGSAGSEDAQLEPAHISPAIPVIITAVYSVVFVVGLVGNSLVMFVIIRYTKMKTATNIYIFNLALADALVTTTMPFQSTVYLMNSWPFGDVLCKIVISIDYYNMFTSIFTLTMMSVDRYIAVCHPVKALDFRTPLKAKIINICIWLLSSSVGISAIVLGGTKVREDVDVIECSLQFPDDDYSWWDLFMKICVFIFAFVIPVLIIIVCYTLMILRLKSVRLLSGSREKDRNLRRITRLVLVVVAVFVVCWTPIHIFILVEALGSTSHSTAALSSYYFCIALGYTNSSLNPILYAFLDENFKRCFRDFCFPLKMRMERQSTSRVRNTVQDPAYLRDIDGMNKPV

| Compound | inhibition |
| --- | --- |
| O=[N+]([O-])c1ccc(Nc2ccccc2)c2nonc12 | 7.5% (inactive) |
| CC(=O)c1c(C)nn(CCC(=O)O)c1C | 18.3% (inactive) |
| O=C(C1CC1)N1N=C(c2ccc(F)cc2)CC1(O)C(F)(F)F (configuration not stated) | 26.6% [at 20 µM] (inactive) |
| CC(C)(C)C(=O)/C(C#N)=C/c1cccs1 | 1.1% (inactive) |
| O=C(CCc1ccccc1)Nc1nnc(-c2ccc3c(c2)OCCO3)o1 | 11.2% (inactive) |
| Cc1csc(NC(=O)Nc2cccc(Cl)c2)n1 | -9.6% (inactive) |
| COc1ccc(N2C(=S)NC3N2C(=S)NC3(C)c2ccccc2)cc1 (configuration not stated) | -26.3% (inactive) |
| CCN(CC)CCn1c2ccccc2c2cnc(N=CN(C)C)c(C#N)c21 | -24.3% (inactive) |
| Cc1cc(NCc2ccccn2)n2c(nc3ccccc32)c1C#N | 18.9% [at 20 µM] (inactive) |
| CN(C)CCCNC(=S)NCCNc1nc2cc3c(cc2cc1C#N)OCO3 | 0.9% (inactive) |
| CCc1cc2c(=O)[nH]c(-c3ccncc3)nc2s1 | -17.3% (inactive) |
| O=C(Oc1c(Cl)cc(Cl)c2cccnc12)c1cccc([N+](=O)[O-])c1 | 99.6% (active) |
| COc1cc(/C=C2\SC(=S)N(NC(=O)c3ccncc3)C2=O)ccc1O | 49.4% (inactive) |
| CN(C)S(=O)(=O)c1cccc(N=C2SCCN2Cc2ccccc2)c1 | -13.6% (inactive) |
| CNC(=O)COC(=O)c1ccccc1C(=O)c1ccc(Cl)c([N+](=O)[O-])c1 | -7.4% (inactive) |
| CCOc1ccc(C(=O)NCC(=O)OCC(=O)N2CCCCC2)cc1 | -18.2% (inactive) |
| COc1ccc(/C=C(/C(=O)c2cccs2)N2C=CC=CC2=C(C#N)C#N)cc1 | -7.8% (inactive) |
| CCC(C(=O)OC)n1cnc2c(nnn2-c2ccccc2)c1=O (configuration not stated) | -16.1% [at 20 µM] (inactive) |
| CCNc1nc(Oc2ccc(C(=O)OC)cc2)nc(SC)n1 | 1.5% (inactive) |
| CCCc1nc2oc3c(N4CCNCC4)ncnc3c2c2c1CCCC2 | 14.5% (inactive) |
| Fc1ccccc1/C=N/Nc1ncnc2ccccc12 | 10.9% (inactive) |
| Cc1nc(SCC(=O)N2CCOCC2)c2c(C)c(C)sc2n1 | -32.1% (inactive) |
| N=C1S/C(=C\c2ccco2)C(=O)N1c1nccs1 | 71% (active) |

| Compound | inhibition |
| --- | --- |
| O=[N+]([O-])c1c(Nc2cccc(O)c2)cc(Cl)c2nonc12 | 114% [at 20 µM] (active) |
| COc1ccc(N2CCN(C(=O)C(=O)c3c(C)n(C)c4ccccc34)CC2)cc1 | -32.2% (inactive) |
| N=C1SCC(=O)N1c1nc(-c2ccccc2)cs1 | 23.4% (inactive) |
| CN(C)S(=O)(=O)c1cccc(N=c2scc(-c3ccc4c(c3)NC(=O)CO4)n2CC2CCCO2)c1 (configuration not stated) | -17.4% (inactive) |
| O=C(O)c1ccc(-c2ccccc2)[nH]c1=O | 5.6% (inactive) |
| CCOc1ccc2nc(NC(=O)c3cnc(C)cn3)sc2c1 | 54.4% (inactive) |
| O=C1CC[C@@H](CN(Cc2ccccn2)Cc2nc(-c3ccc(C(F)(F)F)cc3)no2)N1 | 3.4% [at 20 µM] (inactive) |
| CCCCC(CC)C(=O)NCc1ccc(F)cc1 (configuration not stated) | 8% (inactive) |
| Cc1ccnc(NC(=O)c2sc3cc(Cl)ccc3c2Cl)c1 | 9.3% (inactive) |
| CN(C)CC(CCCCC(CN(C)C)C(=O)c1ccccc1)C(=O)c1ccccc1 (configuration not stated) | 12.5% (inactive) |
| Cc1ccn2c(CNCCCn3cccn3)c(C(=O)N3CCCCCC3)nc2c1 | 13.8% [at 20 µM] (inactive) |
| Cc1ccc(-c2csc(N3C(=N)SCC3=O)n2)cc1 | 26.9% (inactive) |
| O=[N+]([O-])c1ccc(Sc2cccc[n+]2[O-])c2nonc12 | 93% (active) |
| Cc1ccc(OCc2cccc(S(=O)(=O)N(C)C)c2)c([N+](=O)[O-])n1 | -0.3% (inactive) |
| Cn1c(C(=O)NCc2cccnc2)cc2sccc21 | 26.2% (inactive) |
| O=C(NCCN1CCOCC1)C(=O)NCc1ccc2c(c1)OCO2 | -60.9% [at 20 µM] (inactive) |
| CCCNC(=S)N1CCN(c2nc(-c3ccc(C)cc3)cs2)CC1 | -15.3% [at 20 µM] (inactive) |
| Cc1nc(Cl)c(C(=O)NCc2ccccc2)c(C)c1Cl | 7.6% (inactive) |
| Nc1c2c(nc3sc4c(c13)CCCC4)CCCCCC2 | -20.4% (inactive) |
| CC(C)NS(=O)(=O)c1ccc(CCC(=O)Nc2ccc3c(c2)OCCO3)cc1 | 7.5% (inactive) |
| CCOc1ccc(N2CC(C(=O)Nc3ccncc3)CC2=O)cc1 (configuration not stated) | 15.6% (inactive) |
| CCCc1ccc2oc(C(=O)N(C)CCn3ccnc3C)c(C)c2c1 | -19.1% [at 20 µM] (inactive) |
| O=C(Nc1ccc(NC(=O)c2ccccc2Cl)nc1)c1ccco1 | -2% (inactive) |

| Compound | inhibition |
| --- | --- |
| O=C(Nc1nnc(-c2ccco2)o1)c1ccc2ccccc2c1 | 89.7% (active) |
| C/C(=N\NC(=O)C(c1ccccc1)c1ccccc1)c1ccc(O)cc1 | -26.8% [at 20 µM] (inactive) |
| CC(C)C(=O)OCC(=O)NCc1ccccc1Cl | -7.3% (inactive) |
| CCNC(=O)NC(=O)C(C)OC(=O)CCS(=O)(=O)c1ccc(C)cc1 (configuration not stated) | -30.7% (inactive) |
| O=C1C(Oc2ccccc2)C(c2ccc3c(c2)OCO3)N1CCc1ccc(F)cc1 (configuration not stated) | 64% (active) |
| Nc1ccc(N=Nc2ccccc2)c2cccnc12 | -4.3% (inactive) |
| COc1ccc(OC)c2c1C(=O)c1ccccc1C2=O | -4.5% (inactive) |
| CN1/C(=C\C=C2/C(=O)Oc3ccccc3C2=O)C(C)(C)c2ccccc21 | -18.4% (inactive) |
| COc1ccc(C(=O)/C=C/C(=O)N(Cc2ccccc2OC)C(C(=O)NC2CCCCC2)c2ccncc2)c(O)c1 (configuration not stated) | 12.2% (inactive) |
| Cc1c(C(C)(C)C)s/c(=N/S(=O)(=O)c2ccccc2)n1C | 1.7% (inactive) |
| O=C(NC(NC(=S)Nc1cccc(C(=O)O)c1)C(Cl)(Cl)Cl)OCc1ccccc1 (configuration not stated) | 3.3% (inactive) |
| O=C1CCCC(=NCc2ccco2)C1 | -29.5% (inactive) |
| C/C(=N\Nc1nc(-c2ccccn2)nc2ccccc12)c1ccc(F)cc1 | 31.6% (inactive) |
| O=C1CN(C(=O)COC(=O)CCNS(=O)(=O)c2ccc(Cl)cc2)c2ccccc2N1 | -18.1% (inactive) |
| COc1ccc(CS(=O)(=O)/C(Cl)=C(/Cl)C(=O)Nc2ccc(OC)nc2)cc1 | 40.1% (inactive) |
| C/C(=N\NC(=O)c1nnn(-c2nonc2N)c1-c1ccc2c(c1)OCO2)c1cccs1 | -7.9% (inactive) |
| COc1ccc(OC)c(NC(=O)c2cc3sccc3n2C)c1 | 9.4% (inactive) |
| CC(Oc1ccc(Br)cc1)C(=O)NCc1ccccn1 (configuration not stated) | -23.9% [at 20 µM] (inactive) |
| CCCOc1ccc(C(=O)NNC(=S)NC(C)=O)cc1 | 19.1% (inactive) |
| CCCN1C(=O)/C(=C\C=C2/Sc3ccccc3N2CCO)SC1=S | 17.8% (inactive) |
| N#Cc1c(C(F)(F)F)cc(-c2ccc(Cl)c(Cl)c2)nc1SCCN1CCOCC1 | -29.4% (inactive) |
| CC(NC(=O)CN1CCCC1)C12CC3CC(CC(C3)C1)C2 (configuration not stated) | -12% (inactive) |
| CC(C)(C)c1ccc(-n2nc(C(N)=O)c(O)cc2=O)cc1 | -2% (inactive) |

| Compound | inhibition |
| --- | --- |
| COc1ccc(CCC(N)=O)cc1OC | -31.9% (inactive) |
| Oc1[nH]c2ccccc2c1N=NC(=S)N1CCOCC1 | 63.2% (active) |
| CC(=O)Nc1ccc(S(=O)(=O)NC2(C(F)(F)F)C(=O)Nc3c2c(=O)[nH]c(=O)n3Cc2ccco2)cc1 (configuration not stated) | 16.3% (inactive) |
| COC(=O)C1=CN(C2CC2)C=C(C(=O)OC)C1c1ccc(C(F)(F)F)cc1 | -9.8% [at 20 µM] (inactive) |
| CCOc1cc(/C=C2\SC(=S)N(Nc3ccccc3)C2=O)ccc1O | 9% (inactive) |
| CC(NCCC(c1ccccc1)c1ccccc1)c1ccccc1 (configuration not stated) | -18.9% (inactive) |
| CCCC(=O)OCCNc1cc(Sc2nc3ccccc3[nH]2)c2nonc2c1[N+](=O)[O-] | 49.9% (inactive) |
| O=C(Cn1cnc2c(cnn2-c2ccccc2)c1=O)N1CCCc2ccccc21 | -16.3% (inactive) |
| Cc1ccc(/C=C2\SC(=S)N(c3cccnc3)C2=O)cc1 | -11.9% (inactive) |
| Cc1nc2c(-c3ccc(Cl)cc3)c(C)[nH]n2c(=O)c1Cc1ccccc1 | 51% (active) |
| CC1(C)CC(=O)C(/C=N/c2ncccc2C(=O)O)=C(O)C1 | -24.7% (inactive) |
| Cn1c(=O)c(C(=O)NCc2ccccc2Cl)c(O)c2ccccc21 | -41.3% [at 20 µM] (inactive) |
| COc1ccc(/C=C/c2ccc3c(Br)ccc(O)c3n2)cc1 | 0.3% (inactive) |
| O=C(Nc1nnc(C2=COCCO2)o1)c1ccc(Cc2ccccc2)cc1 | -22.6% [at 20 µM] (inactive) |
| O=C(CN1CCN(c2ccc(F)cc2)CC1)OCc1ccccc1 | 21.3% (inactive) |
| O=C(N/N=C/c1ccc2ncccc2c1)c1cc(-c2cccs2)nc2ccccc12 | 28.4% (inactive) |
| Cc1ccc(-c2onc(C)c2C)cc1S(=O)(=O)N1CC(C)Oc2ccccc21 (configuration not stated) | -11.7% (inactive) |
| CCc1ccc(-n2c(=O)c3c(C)c(C(=O)N(C)C)sc3n(CC(=O)NCc3ccco3)c2=O)cc1 | -11.4% (inactive) |
| C/C(=N\NC(N)=S)c1ccccc1 | 11.9% (inactive) |
| COc1ccc(OCC(=O)Nc2cc(NC(=O)c3ccco3)ccc2OC)cc1 | 4.9% (inactive) |
| Oc1ccc(N=Nc2ccc3c(c2)OCCO3)c2cccnc12 | 68.5% (active) |
| O=c1[nH]c(-c2ccccn2)nc2ccccc12 | 13.8% (inactive) |
| O=C1C(Cl)=C(Nc2ccccc2)C(=O)c2ccccc21 | 15.5% (inactive) |
